Test results from PubChem BioAssay.
Where “and” joins values, the source holds several entries; their conditions need not be identical. Identical values can stand only once. Inconclusive results are not listed. Calls of active or inactive are those of the source.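 How the source made its calls, unless noted: active means normalized viability below 100% at a tested concentration; inactive means the rest.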

Legend:
[1] = test system: Aerobactin synthetase IucA (Klebsiella pneumoniae); test: IucA aerobactin synthetase inhibitors, biochemical, Tocris library, absorbance (AID 1345561; call rule not given here;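 further: 100% = enzyme without compound and 0% = no enzyme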); details: purified IucA enzyme assay, absorbance (OD) read-out; stronger effect = lower value;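 tested at 8 µM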
[2] = growth inhibition of DIPG glioma cells, dose response, cell-based, SU-DIPG-XVII, MIPE5.0, CellTiter-Glo, qHTS (AID 1347060; cut-off not given, nearly all actives have AC50 up to about 26 µM;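 on AC50: cells exposed to compound for 48 hours before viability readout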); details: SU-DIPG-XVII viability, CellTiter-Glo ATP luminescence
[3] = growth inhibition of DIPG glioma cells, dose response, cell-based, JHH-DIPG-1, MIPE4.0, CellTiter-Glo, qHTS (AID 1347062; cut-off not given, nearly all actives have AC50 up to about 27 µM;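 on AC50: cells exposed to compound for two days before readout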); details: JHH-DIPG-1 viability, CellTiter-Glo ATP luminescence
[4] = sensitizers of A549 cells to miR-34 induction, primary screen, imaging, A549 dox-inducible miR-34, nuclei and caspase counts (AID 1347080;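 active means compounds whose cell count with miR-34 switched on is under 0.7 times the count with it off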); details: A549 miR-34 inducible, Hoechst nuclei count, 48 h
[5] = viability rescue of complex I mutant cybrids, primary screen, cell-based, galactose medium, ATP luminescence (AID 1645843;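 active means z-score of at least 1.8 in each of two replicates, scored against plate mean and spread of sample wells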;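 further: positive z means more ATP and so rescue of galactose-driven cybrid death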); details: complex I mutant cybrid cells, 72 h, stronger effect = higher value
[6] = growth inhibition of DIPG glioma cells, dose response, cell-based, SU-DIPG-XIII, MIPE4.0, CellTiter-Glo, qHTS (AID 1347061; cut-off not given, nearly all actives have AC50 up to about 37 µM;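 further: cells exposed to compound for 48 hours before readout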); details: SU-DIPG-XIII viability, CellTiter-Glo ATP luminescence
[7] = growth inhibition of DIPG glioma cells, dose response, cell-based, SU-DIPG-IV, MIPE4.0, CellTiter-Glo, qHTS (AID 1347063; cut-off not given, nearly all actives have AC50 up to about 30 µM;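 further: compound exposure lasted 48 hours before the viability readout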); details: SU-DIPG-IV viability, CellTiter-Glo ATP luminescence
[8] = viability loss in pontine glioma line – cell-based, SU-DIPG-XXV, MIPE5.0, CellTiter-Glo, qHTS, dose response (AID 1347065; cut-off not given, nearly all actives have AC50 up to about 26 µM;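 further: cells exposed to compound for 48 hours before ATP readout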); details: CellTiter-Glo ATP luminescence
[9] = SU-DIPG-VI glioma cell viability, MIPE4.0 library, CellTiter-Glo luminescence, qHTS (AID 1347066; cut-off not given, nearly all actives have AC50 up to about 30 µM;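 further: cells exposed to compound for 48 hours before readout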); details: CellTiter-Glo ATP luminescence
[10] = JHH-DIPG-1 glioma cell viability, MIPE5.0 library, CellTiter-Glo luminescence, qHTS (AID 1347067; cut-off not given, nearly all actives have AC50 up to about 26 µM;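 further: cells exposed to compound for 48 hours before readout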); details: JHH-DIPG-1 glioma viability, CellTiter-Glo ATP luminescence
[11] = SU-DIPG-XXV glioma cell viability, MIPE5.0 library, qHTS (AID 1347068; cut-off not given, nearly all actives have IC50 up to about 30 µM;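 on IC50: cells exposed to compound for 48 hours before viability readout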)
[12] = modifiers of HSF1 nuclear foci, imaging, Selleck Cancer Library (AID 1347162; in the data active means plate-normalised HSF1 focus index below about 0.46); details: human cells, at 10 µM; SSMD: measured here: HSF1 foci SSMD mean; cell count: measured here: cell number; plate-normalised HSF1 focus index: stronger effect = lower value
[13] = survival rescue of mitochondrial mutant cells in low glucose, primary screen, MELAS cybrids, Rieske KO mouse fibroblasts, CellTiter-Glo (AID 1508586;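 active means mean z-score across replicates of 1.96 or higher in either the MELAS or the Rieske mutant cell line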;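 further: z relative to plate mean and SD of compound and empty wells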)
[14] = ovarian cancer cell viability with rucaparib, profiling panel, oncology-focused library, rucaparib conditional (AID 1508598); details: patient-derived ovarian cancer cells, CellTiter-Glo viability, 144 h, stronger effect = lower value
[15] = growth inhibition of DIPG glioma cells, dose response, cell-based, SU-DIPG-XIII, MIPE5.0, CellTiter-Glo, qHTS (AID 1347064; cut-off not given, nearly all actives have AC50 up to about 23 µM;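 on AC50: cells exposed to compound for 48 hours before the viability read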); details: SU-DIPG-XIII viability, CellTiter-Glo ATP luminescence
[16] = stronger effect = lower value, cell number ratio, induced over uninduced
[17] = measured here: relative caspase fold change +Dox/-Dox
[18] = measured here: total cells with miR-34 induction, stronger effect = lower value
[19] = measured here: total cells without miR-34 induction
[20] = MELAS cybrid survival, CellTiter-Glo 48 h, stronger effect = higher value
[21] = Rieske KO mouse fibroblast survival, CellTiter-Glo 72 h
[22] = at 0.000305 µM, OCI-C5x cells, with rucaparib 10 µM, 100% = cells with rucaparib alone
[23] = at 0.000305 µM, OCI-C5x cells, without rucaparib
[24] = at 0.000305 µM, OCI-P5x cells, with rucaparib 20 µM, 100% = cells with rucaparib alone
[25] = at 0.000305 µM, OCI-P5x cells, without rucaparib
[26] = at 0.00122 µM, OCI-C5x cells, with rucaparib 10 µM, 100% = cells with rucaparib alone
[27] = at 0.00122 µM, OCI-C5x cells, without rucaparib
[28] = at 0.00122 µM, OCI-P5x cells, with rucaparib 20 µM, 100% = cells with rucaparib alone
[29] = at 0.00122 µM, OCI-P5x cells, without rucaparib
[30] = at 0.00488 µM, OCI-C5x cells, with rucaparib 10 µM, 100% = cells with rucaparib alone
[31] = at 0.00488 µM, OCI-C5x cells, without rucaparib
[32] = at 0.00488 µM, OCI-P5x cells, with rucaparib 20 µM, 100% = cells with rucaparib alone
[33] = at 0.00488 µM, OCI-P5x cells, without rucaparib
[34] = at 0.0195 µM, OCI-C5x cells, with rucaparib 10 µM, 100% = cells with rucaparib alone
[35] = at 0.0195 µM, OCI-C5x cells, without rucaparib
[36] = at 0.0195 µM, OCI-P5x cells, with rucaparib 20 µM, 100% = cells with rucaparib alone
[37] = at 0.0195 µM, OCI-P5x cells, without rucaparib
[38] = at 0.0781 µM, OCI-C5x cells, with rucaparib 10 µM, 100% = cells with rucaparib alone
[39] = at 0.0781 µM, OCI-C5x cells, without rucaparib
[40] = at 0.0781 µM, OCI-P5x cells, with rucaparib 20 µM, 100% = cells with rucaparib alone
[41] = at 0.0781 µM, OCI-P5x cells, without rucaparib
[42] = at 0.313 µM, OCI-C5x cells, with rucaparib 10 µM, 100% = cells with rucaparib alone
[43] = at 0.313 µM, OCI-C5x cells, without rucaparib
[44] = at 0.313 µM, OCI-P5x cells, with rucaparib 20 µM, 100% = cells with rucaparib alone
[45] = at 0.313 µM, OCI-P5x cells, without rucaparib
[46] = at 1.25 µM, OCI-C5x cells, with rucaparib 10 µM, 100% = cells with rucaparib alone
[47] = at 1.25 µM, OCI-C5x cells, without rucaparib
[48] = at 1.25 µM, OCI-P5x cells, with rucaparib 20 µM, 100% = cells with rucaparib alone
[49] = at 1.25 µM, OCI-P5x cells, without rucaparib
[50] = at 5 µM, OCI-C5x cells, with rucaparib 10 µM, 100% = cells with rucaparib alone
[51] = at 5 µM, OCI-C5x cells, without rucaparib
[52] = at 5 µM, OCI-P5x cells, with rucaparib 20 µM, 100% = cells with rucaparib alone
[53] = at 5 µM, OCI-P5x cells, without rucaparib

Cc1[nH]c(/C=C2\C(=O)Nc3ccccc32)c(C)c1CCC(=O)O
5970: cell count [4, 18]
1.48: fold change [4, 17]
inactive: remaining activity [1] 95.9% | fold change [4, 16] 0.887 | z-score [5] 0.51
active: AC50 [2] 16600 nM | AC50 [3] 16.6 µM
6730: cell count [4, 19]

N#Cc1c(O)c2c(-c3ccc(-c4ccccc4O)cc3)csc2[nH]c1=O
10900 and 9540: cell count [4, 19]
active: viability [14, 52] 92.2% | viability [14, 53] 90.6%
7410: cell count [12]
0.924 and 1.54: fold change [4, 17]
10000 and 9660: cell count [4, 18]
3.35: SSMD [12]
inactive: remaining activity [1] 103% | outcome [2] | outcome [6] | outcome [3] | outcome [7] | outcome [8] | outcome [9] | outcome [10] | outcome [11] | fold change [4, 16] 0.919 and 1.01 | plate-normalised HSF1 focus index [12] 1.12 | z-score [13, 20] -0.277 | viability [14, 22] 106% | viability [14, 23] 121% | viability [14, 24] 114% | viability [14, 25] 119% | viability [14, 26] 115% | viability [14, 27] 131% | viability [14, 28] 119% | viability [14, 29] 107% | viability [14, 30] 111% | viability [14, 31] 126% | viability [14, 32] 116% | viability [14, 33] 113% | viability [14, 34] 112% | viability [14, 35] 122% | viability [14, 36] 116% | viability [14, 37] 114% | viability [14, 38] 113% | viability [14, 39] 127% | viability [14, 40] 119% | viability [14, 41] 115% | viability [14, 42] 115% | viability [14, 43] 134% | viability [14, 44] 117% | viability [14, 45] 118% | viability [14, 46] 112% | viability [14, 47] 140% | viability [14, 48] 107% | viability [14, 49] 107% | viability [14, 50] 118% | viability [14, 51] 135% | z-score [5] 1.98
1.29: z-score [13, 21]

CCc1c2c(nc3ccc(O)cc13)-c1cc3c(c(=O)n1C2)COC(=O)[C@]3(O)CC
3.45 and 2.11: fold change [4, 17]
inactive: remaining activity [1] 107% | fold change [4, 16] 0.769 and 0.994 | z-score [13, 20] 0.182 | z-score [5] -0.66
-0.363: z-score [13, 21]
1960 and 2080: cell count [4, 19]
1510 and 2070: cell count [4, 18]
active: AC50 [2] 8.33 nM | AC50 [7] 29.6 nM

O=C(O)C1CCCN(CCC=C(c2ccccc2)c2ccccc2)C1 (stereo unspecified)
inactive: remaining activity [1] 104% | outcome [2] | outcome [6] | outcome [3] | outcome [7] | outcome [15] | outcome [9] | outcome [10] | outcome [11] | fold change [4, 16] 0.98 and 0.952 | z-score [5] 0.12 and 0.13
1.12 and 1.07: fold change [4, 17]
9480 and 9430: cell count [4, 19]
9290 and 8980: cell count [4, 18]

O=c1[nH]c(-c2ccc(C(F)(F)F)cc2)nc2c1CSCC2
7170: cell count [12]
1.98: SSMD [12]
4660 and 5860 and 8410: cell count [4, 19]
0.33: z-score [13, 21]
0.982 and 0.937 and 1.32: fold change [4, 17]
4310 and 5060 and 7820: cell count [4, 18]
active: viability [14, 23] 93.7% | viability [14, 24] 98.7% | viability [14, 27] 99.5% | viability [14, 33] 99.8% | viability [14, 45] 94.6% | viability [14, 47] 99.4% | viability [14, 53] 99%
inactive: remaining activity [1] 117% | outcome [2] | outcome [3] | outcome [10] | outcome [11] | fold change [4, 16] 0.924 and 0.863 and 0.929 | plate-normalised HSF1 focus index [12] 1.12 | z-score [13, 20] -0.501 | viability [14, 22] 100% | viability [14, 25] 103% | viability [14, 26] 108% | viability [14, 28] 107% | viability [14, 29] 106% | viability [14, 30] 121% | viability [14, 31] 102% | viability [14, 32] 110% | viability [14, 34] 109% | viability [14, 35] 102% | viability [14, 36] 114% | viability [14, 37] 113% | viability [14, 38] 110% | viability [14, 39] 104% | viability [14, 40] 106% | viability [14, 41] 105% | viability [14, 42] 107% | viability [14, 43] 102% | viability [14, 44] 105% | viability [14, 46] 107% | viability [14, 48] 113% | viability [14, 49] 103% | viability [14, 50] 115% | viability [14, 51] 112% | viability [14, 52] 105% | z-score [5] 0.565

CCOc1ccc(Nc2nc(-c3c(C)nc4ccccn34)cs2)cc1
2200: cell count [4, 18]
1.27: fold change [4, 17]
4.16: SSMD [12]
6300: cell count [12]
active: AC50 [2] 66.1 nM | AC50 [3] 16.6 µM | AC50 [15] 59 nM | AC50 [8] 37.2 nM | AC50 [10] 52.5 nM | IC50 [11] 372 nM
2140: cell count [4, 19]
inactive: remaining activity [1] 103% | outcome [9] | fold change [4, 16] 1.03 | plate-normalised HSF1 focus index [12] 1.25 | z-score [5] -0.68
